Only some compounds are listed: those with a hit (about 2.6% of all), similar ones and a draw of the others.
Platelet DG rel: platelet dense granule release activity. actives 0.22% (n = 300,000). AID 1663. human platelet-rich plasma, SFLLRN dense granule ATP release, luminescence. inhibition, %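 (compounds screened at 7.5 µM in platelet-rich plasma)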;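 active = mean replicate score, as percent of positive control, at or above 50; inconclusive = mean below 50 but at least one replicate at or above 50; inactive = mean and every replicate below 50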
Rce1 inh: inhibitors of yeast Ras-converting enzyme. AID 2563. actives 0.27% (n = 290,000). Q03530. yeast membranes, quenched prenylated peptide cleavage fluorescence. calls only;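 active = fall in fluorescence gain of 50% or more versus controls, with final raw signal at or below 3038400; inconclusive = same 50% fall but final raw signal above 3038400; inactive = fall in fluorescence gain under 50%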;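 also: plate controls were neutral control wells for no effect and wells lacking membranes for full effect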
ABHD5-PLIN5 inh: ABHD5-PLIN5 protein interaction inhibition; Split G. princeps luciferase complementation, luminescence, 4 h; inhibition, % at 4 µM; actives 0.78% (n = 360,000); AID 602281;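 active = inhibition above the mean inhibition across every tested compound plus 3 SD, cut at about 22% in these data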;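 also: 0% = DMSO only wells and the 100% control is not disclosed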
Target sequence (Q00G26 whole entry, looked up): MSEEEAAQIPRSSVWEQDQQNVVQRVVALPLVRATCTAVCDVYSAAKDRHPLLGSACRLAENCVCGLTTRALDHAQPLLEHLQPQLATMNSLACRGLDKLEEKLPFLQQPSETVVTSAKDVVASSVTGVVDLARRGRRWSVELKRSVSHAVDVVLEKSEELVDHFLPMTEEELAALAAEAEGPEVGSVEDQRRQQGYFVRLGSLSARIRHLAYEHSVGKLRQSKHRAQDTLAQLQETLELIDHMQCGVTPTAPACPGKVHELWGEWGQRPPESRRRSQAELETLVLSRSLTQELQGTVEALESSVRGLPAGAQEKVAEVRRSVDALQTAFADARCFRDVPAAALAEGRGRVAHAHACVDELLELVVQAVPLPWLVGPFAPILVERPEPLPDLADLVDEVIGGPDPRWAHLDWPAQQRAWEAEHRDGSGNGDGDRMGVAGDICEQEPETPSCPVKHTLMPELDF
Target sequence (Q8WTS1 whole entry, looked up): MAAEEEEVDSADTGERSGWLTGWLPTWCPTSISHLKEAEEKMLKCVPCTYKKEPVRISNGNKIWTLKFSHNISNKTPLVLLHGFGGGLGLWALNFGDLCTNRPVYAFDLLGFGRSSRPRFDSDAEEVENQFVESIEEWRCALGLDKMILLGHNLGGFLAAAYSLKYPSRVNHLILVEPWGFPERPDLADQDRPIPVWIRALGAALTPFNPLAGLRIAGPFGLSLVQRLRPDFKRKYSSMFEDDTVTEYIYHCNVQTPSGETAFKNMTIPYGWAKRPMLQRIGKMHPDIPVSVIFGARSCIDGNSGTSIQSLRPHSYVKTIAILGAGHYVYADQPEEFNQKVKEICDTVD
M18AAP inhibitor: blocks P. falciparum M18 aspartyl aminopeptidase; recombinant PfM18AAP, H-Glu-NHMec fluorogenic cleavage; inhibition, % at 7.35 µM; actives 1.2% (n = 290,000);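 active = inhibition above the campaign mean inhibition over all tested compounds plus 3 SD, cut at about 28% in these data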;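 also: 0% = plate median of test compound wells and 100% = 2 mM ZnCl2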
Exocytosis inh: lytic granule exocytosis inhibition | TALL-104 LAMP-1 surface exposure, flow cytometry; cells stimulated with thapsigargin and PMA | inhibition, % at 10 µM | actives 0.66% (n = 360,000) | AID 651702;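 active = inhibition above about 55%, limit read from the data; inconclusive = no clear call, values can overlap the other calls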
The depositor's hits bear a star; i = inactive; u = inconclusive; x = no result given; + = active, no number.

SMILES	Platelet DG rel	Rce1 inh	ABHD5-PLIN5 inh	M18AAP inhibitor	Exocytosis inh
CCOC(=O)C[n+]1c(C)sc2ccc(OC)cc21	-3	i	-9	28	75*
Oc1c(Br)cc(Br)cc1/C=N/Nc1ccc(Cl)nn1	4	i	-6	40*	-5
O=C(NCCO)Nc1ccc2nc(-c3ccco3)c(-c3ccco3)nc2c1	x	x	x	37*	x
Cc1ccc(NC(=O)c2ccc3nc(N4CCOCC4)sc3c2)c(Cl)c1	-2	i	0	29*	-1
Cc1nc2ccc(S(=O)(=O)NCC(=O)N3CCN(c4ccccc4)CC3)cc2s1	10	i	3	-27	0
O=C(Cc1cccc(C(F)(F)F)c1)N1CCCC1	-4	i	-6	1	10
Cc1ccc(Nc2n[nH]c(=S)s2)cc1F	x	x	-18	x	-2
COc1ccc(C2CC(c3cccs3)=NN2C(=O)CSc2nc3c(cnn3-c3ccccc3)c(=O)[nH]2)cc1 (configuration not stated)	-2	i	-6	1	15
O=S(=O)(O)c1cc(Cl)cc(N=Nc2ccc(O)cc2O)c1O	x	x	4	x	-3
Cc1[nH]n(-c2cccc3ccccc23)c(=O)c1/C=N/c1sc2c(c1C#N)CCC2	-2	i	-19	14	-2
CC1=Nc2cc(Cl)ccc2Oc2ccccc21	0	i	6	-9	4
O=C(O)c1cc2c(ccc3ccccc32)oc1=O	1	+	2	-7	1
COc1ccc(C2(CCN=Cc3ccc(N(C)C)cc3)CCOC(C)(C)C2)cc1 (configuration not stated)	9	i	3	-2	-2
CCCNC(=S)NNC(=O)c1cccs1	-9	i	1	27	2
COCCn1c(Cc2ccccc2)nnc1SCC(=O)Nc1ccccc1	13	i	-7	-3	-2
Cc1ccccc1NC(=O)c1ccc(OCC(=O)Nc2ccccc2F)cc1	0	i	-5	-2	2
COc1cccc(NC(=O)C2CCC(CNS(=O)(=O)c3cccc4cccnc34)CC2)c1 (configuration not stated)	1	i	-1	6	-3
CC(C)COc1ccc(C(=O)CCN2CCCCC2)cc1	-3	i	1	-22	5
Cc1cc(=S)[nH]c2c(C)cccc12	5	i	6	33*	-1
COc1ccc([N+](=O)[O-])cc1NCc1ccccc1C	-7	i	-6	0	1
Cc1ccc(-c2nc(CS(=O)CC(=O)NCCN3CCCC3)c(C)o2)cc1 (configuration not stated)	11	i	3	-8	8
CC(C)c1cccc(OCC(=O)Nc2ccc(S(=O)(=O)Nc3ccccn3)cc2)c1	3	+	-13	-14	8
Cc1ncoc1C(=O)Nc1ccc2c(c1)OCCO2	66*	i	-2	-1	-1
N#CC1C(=O)Nc2cccnc21 (configuration not stated)	x	x	-11	x	-2
COCC(=O)n1nc(NCc2ccc(OC)cc2)nc1NCc1ccc(OC)cc1	6	i	3	28*	0
SMILES	Platelet DG rel	Rce1 inh	ABHD5-PLIN5 inh	M18AAP inhibitor	Exocytosis inh
Cc1ccc(/C=C/C(=O)NCCc2c[nH]c3ccccc23)o1	-2	i	2	-5	2
O=C(CSc1ncnc2c1nnn2Cc1ccccc1F)NCC1CCCO1 (configuration not stated)	-5	i	8	-10	4
CC(C)CC(=O)Nc1cccc(NC(=O)c2ccccc2Cl)c1	92*	i	-6	-2	0
COc1cc(CC(=O)NC2CCCc3ccccc32)cc(OC)c1OC (configuration not stated)	-4	i	-5	3	60*
Cn1c(=O)c2c(nc(SCCN3CCOCC3)n2Cc2ccccc2Cl)n(C)c1=O	63*	i	1	-5	-1
Cc1scc(-c2n[nH]c(=S)n2Cc2ccccc2)c1C	-3	i	0	32*	3
CCCn1c(C(O)c2ccc(OC)cc2)nc2ccccc21 (configuration not stated)	x	x	-4	2	-3
O=C(CCc1ccccc1)NNC(=S)NCc1ccc(Cl)cc1	-3	i	3	-10	1
O=CN1CCN(C(=O)CN2C(=O)c3ccccc3C2=O)CC1	1	i	-3	13	-2
O=C1C(=O)N(CCCN2CCOCC2)C(c2ccc([N+](=O)[O-])cc2)/C1=C(/O)c1ccc2c(c1)OCO2 (configuration not stated)	-1	i	-7	31*	-10
O=C1CSC(c2cn(-c3ccccc3)nc2-c2ccc3c(c2)OCCO3)N1CCN1CCOCC1 (configuration not stated)	55*	i	1	-2	-2
CC(C)OCCCNc1ncc2c(n1)CC(c1cccs1)CC2=O (configuration not stated)	-9	i	1	11	-1
Cc1c(Cc2ccccc2)c(=O)oc2c(C)c(OCC(=O)N3CCC(C(=O)O)CC3)ccc12	0	+	6	0	-4
COc1ccc(/C=N/Nc2nccnc2Cl)c(OC)c1	54*	i	-4	5	7
NS(=O)(=O)c1ccc(CCNC(=O)c2ccc3ccccc3n2)cc1	0	+	0	4	0
O=C(Nc1ccccc1)C(=O)Nc1ccc2c(c1)N(C(=O)C1CC1)CCC2	89*	i	5	x	2
O=c1[nH][nH]c2c1[C@@H](c1ccc(F)cc1)O[C@H](C1CCCCC1)C2	x	x	10	x	4
Cc1ccc2c(c1)/C(=C/c1ccccc1)C(=O)N2	11	i	23*	13	25
CCOC(=O)c1cc(CC)sc1/N=C/C1=C(O)CC(C)(C)CC1=O	-17	i	0	-10	2
COc1cccc(-c2nc(-c3ccc(C(=O)O)cc3)no2)c1	50*	i	0	x	5
COc1cccc(NC(=O)c2ccc3c(c2)OCCO3)c1	52*	i	-3	1	-8
Nc1ccccc1Sc1nc2ccccc2[nH]1	0	i	-8	25	61*
N#Cc1nc(-c2ccco2)oc1N1CCN(C(c2ccccc2)c2ccccc2)CC1	2	+	-3	4	-6
COC(=O)c1cccc(NC(=S)Nc2ccc(Cl)c(Cl)c2)c1	5	i	-7	3	-12
COc1cc2oc(=O)cc(CN(Cc3ccccc3)Cc3ccccc3)c2cc1Cl	x	x	-2	x	-4
SMILES	Platelet DG rel	Rce1 inh	ABHD5-PLIN5 inh	M18AAP inhibitor	Exocytosis inh
CCCSc1cc(NCCOC(C)=O)c([N+](=O)[O-])c2nonc12	u	i	-13	-4	-4
O=C1CCSC2=C1SCc1sccc12	x	x	22*	x	-15
C=C1c2ccccc2NC(=S)N1Cc1ccc2c(c1)OCO2	-4	x	1	32*	0
Cc1ccc2nc(N(CCCN(C)C)C(=O)c3ccc(S(=O)(=O)N4CCc5ccccc5C4)cc3)sc2c1	31	i	10	-2	47
CC(C)CC1C(=O)N(Cc2cn(CCC3OCCCO3)nn2)CCS(=O)(=O)N1Cc1ccc(-c2ccc(Cl)cc2)cc1 (configuration not stated)	x	x	-2	x	-3
Oc1ccccc1/C=N/NC(=S)NC1CC2CCC1C2 (configuration not stated)	18	i	9	7	10
